# Measurements as given in PubChem BioAssay AID1159580 (chemical genetic matrix, 2015).
# About 2,000 (36%) of roughly 5,500 compounds were called active. Another 18% or so got no clear call; they are omitted. The list shows a part of the results. Values without a mark were called inactive. Rule as the data show it: active = normalized growth mostly below about 0.91 (no sharp cut-off); inconclusive = no clear call, values can overlap the other calls; inactive = mostly above about 0.92.
# Test: chemical genetic growth profiling, strain panel (AID 1159580);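 also: tested at 20 µM; growth read once vehicle control cultures reached saturation at 30 °C; 1 = growth at the plate median or of vehicle wells; lower values mean less growth of the strain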
# Conditions: growth OD
smiles,measurement,setting,value
CCCCCCCCNC(C)C(O)c1ccc(SC(C)C)cc1 (stereo not drawn),normalized growth,"S. cerevisiae deletion strains, locus YKL009W, strain mrt4, hits give low values",0.843 (active)
same,normalized growth,"S. cerevisiae deletion strains, locus YKL068W, hits give low values",1.02
same,normalized growth,"S. cerevisiae deletion strains, locus YKL085W, strain MDH1 (second series), hits give low values",0.936
same,normalized growth,"S. cerevisiae deletion strains, locus YKL085W, strain MDH1, hits give low values",0.936
same,normalized growth,"S. cerevisiae deletion strains, locus YKL160W, strain elf1, hits give low values",0.0721 (active)
same,normalized growth,"S. cerevisiae deletion strains, locus YKL190W, strain CNB1, hits give low values",0.0442 (active)
same,normalized growth,"S. cerevisiae deletion strains, locus YKR001C, strain vps1, hits give low values",0.0592 (active)
same,normalized growth,"S. cerevisiae deletion strains, locus YKR026C, strain gcn3, hits give low values",0.0783 (active)
same,normalized growth,"S. cerevisiae deletion strains, locus YKR091W, strain srl3, hits give low values",0.0575 (active)
same,normalized growth,"S. cerevisiae deletion strains, locus YLL001W, strain dnm1, hits give low values",0.0576 (active)
same,normalized growth,"S. cerevisiae deletion strains, locus YLL026W, hits give low values",0.0545 (active)
same,normalized growth,"S. cerevisiae deletion strains, locus YLL041C, strain sdh2, hits give low values",0.0563 (active)
same,normalized growth,"S. cerevisiae deletion strains, locus YLR027C, strain aat2, hits give low values",0.053 (active)
same,normalized growth,"S. cerevisiae deletion strains, locus YLR039C, strain RIC1, hits give low values",0.0765 (active)
same,normalized growth,"S. cerevisiae deletion strains, locus YLR058C, strain SHM2, hits give low values",0.0441 (active)
same,normalized growth,"S. cerevisiae deletion strains, locus YLR102C, strain apc9, hits give low values",0.0595 (active)
same,normalized growth,"S. cerevisiae deletion strains, locus YLR113W, strain HOG1, hits give low values",1.04
same,normalized growth,"S. cerevisiae deletion strains, locus YLR221C, strain rsa3, hits give low values",0.0556 (active)
same,normalized growth,"S. cerevisiae deletion strains, locus YLR258W, strain gsy2, hits give low values",0.0584 (active)
same,normalized growth,"S. cerevisiae deletion strains, locus YLR262C, strain YPT6 (second series), hits give low values",0.0924 (active)
same,normalized growth,"S. cerevisiae deletion strains, locus YLR262C, strain YPT6, hits give low values",0.0999 (active)
same,normalized growth,"S. cerevisiae deletion strains, locus YLR268W, strain sec22, hits give low values",0.0594 (active)
same,normalized growth,"S. cerevisiae deletion strains, locus YLR320W, strain mms22, hits give low values",0.0684 (active)
same,normalized growth,"S. cerevisiae deletion strains, locus YLR330W, strain CHS5, hits give low values",0.0493 (active)
same,normalized growth,"S. cerevisiae deletion strains, locus YLR342W, strain FKS1 (second series), hits give low values",0.06 (active)
same,normalized growth,"S. cerevisiae deletion strains, locus YLR342W, strain FKS1, hits give low values",0.0614 (active)
same,normalized growth,"S. cerevisiae deletion strains, locus YLR357W, strain rsc2, hits give low values",0.111 (active)
same,normalized growth,"S. cerevisiae deletion strains, locus YLR370C, strain arc18, hits give low values",0.0598 (active)
same,normalized growth,"S. cerevisiae deletion strains, locus YLR371W, strain rom2, hits give low values",0.0595 (active)
same,normalized growth,"S. cerevisiae deletion strains, locus YLR384C, strain iki3, hits give low values",0.0596 (active)
same,normalized growth,"S. cerevisiae deletion strains, locus YLR418C, strain cdc73, hits give low values",0.0837 (active)
same,normalized growth,"S. cerevisiae deletion strains, locus YML016C, strain PPZ1, hits give low values",0.0438 (active)
same,normalized growth,"S. cerevisiae deletion strains, locus YML032C, strain rad52, hits give low values",0.0627 (active)
same,normalized growth,"S. cerevisiae deletion strains, locus YML120C, strain ndi1, hits give low values",0.0554 (active)
same,normalized growth,"S. cerevisiae deletion strains, locus YML124C, strain tub3, hits give low values",0.0561 (active)
same,normalized growth,"S. cerevisiae deletion strains, locus YMR058W, strain fet3, hits give low values",0.0583 (active)
same,normalized growth,"S. cerevisiae deletion strains, locus YMR078C, strain ctf18, hits give low values",0.0681 (active)
same,normalized growth,"S. cerevisiae deletion strains, locus YMR125W, strain sto1, hits give low values",0.0638 (active)
same,normalized growth,"S. cerevisiae deletion strains, locus YMR129W, hits give low values",0.057 (active)
same,normalized growth,"S. cerevisiae deletion strains, locus YMR205C, strain PFK2, hits give low values",0.0745 (active)
same,normalized growth,"S. cerevisiae deletion strains, locus YMR223W, strain ubp8, hits give low values",0.0556 (active)
same,normalized growth,"S. cerevisiae deletion strains, locus YMR231W, strain pep5, hits give low values",0.0629 (active)
same,normalized growth,"S. cerevisiae deletion strains, locus YMR263W, strain SAP30, hits give low values",0.0563 (active)
same,normalized growth,"S. cerevisiae deletion strains, locus YMR307W, strain GAS1, hits give low values",0.113 (active)
same,normalized growth,"S. cerevisiae deletion strains, locus YNL067W, strain RPL9B, hits give low values",0.0464 (active)
same,normalized growth,"S. cerevisiae deletion strains, locus YNL071W, strain lat1, hits give low values",0.0586 (active)
same,normalized growth,"S. cerevisiae deletion strains, locus YNL128W, strain TEP1, hits give low values",0.0711 (active)
same,normalized growth,"S. cerevisiae deletion strains, locus YNL183C, strain NPR1, hits give low values",0.916
same,normalized growth,"S. cerevisiae deletion strains, locus YNL209W, strain ssb2, hits give low values",0.057 (active)
same,normalized growth,"S. cerevisiae deletion strains, locus YNL233W, strain BNI4, hits give low values",0.0511 (active)
same,normalized growth,"S. cerevisiae deletion strains, locus YNL248C, strain rpa49, hits give low values",0.0589 (active)
same,normalized growth,"S. cerevisiae deletion strains, locus YNL250W, strain rad50, hits give low values",0.849 (active)
same,normalized growth,"S. cerevisiae deletion strains, locus YNL271C, strain bni1, hits give low values",0.501 (active)
same,normalized growth,"S. cerevisiae deletion strains, locus YNL298W, strain CLA4, hits give low values",0.357 (active)
same,normalized growth,"S. cerevisiae deletion strains, locus YNL307C, strain MCK1, hits give low values",0.0662 (active)
same,normalized growth,"S. cerevisiae deletion strains, locus YNL322C, strain KRE1 (second series), hits give low values",0.0644 (active)
same,normalized growth,"S. cerevisiae deletion strains, locus YNR049C, strain mso1, hits give low values",0.0544 (active)
same,normalized growth,"S. cerevisiae deletion strains, locus YNR052C, strain pop2, hits give low values",0.0594 (active)
same,normalized growth,"S. cerevisiae deletion strains, locus YOL006C, strain TOP1, hits give low values",0.0984 (active)
same,normalized growth,"S. cerevisiae deletion strains, locus YOL012C, strain htz1",0.143 (active)
same,normalized growth,"S. cerevisiae deletion strains, locus YOL147C, strain pex11, hits give low values",0.056 (active)
same,normalized growth,"S. cerevisiae deletion strains, locus YOR001W, strain rrp6, hits give low values",0.0598 (active)
same,normalized growth,"S. cerevisiae deletion strains, locus YOR061W, strain CKA2, hits give low values",0.0463 (active)
same,normalized growth,"S. cerevisiae deletion strains, locus YOR069W, strain VPS5, hits give low values",0.0445 (active)
same,normalized growth,"S. cerevisiae deletion strains, locus YOR070C, strain gyp1, hits give low values",0.0552 (active)
same,normalized growth,"S. cerevisiae deletion strains, locus YOR080W, strain dia2, hits give low values",0.0613 (active)
same,normalized growth,"S. cerevisiae deletion strains, locus YOR083W, strain WHI5, hits give low values",0.0558 (active)
same,normalized growth,"S. cerevisiae deletion strains, locus YOR106W, strain vam3, hits give low values",0.0599 (active)
same,normalized growth,"S. cerevisiae deletion strains, locus YOR136W, strain idh2, hits give low values",0.0657 (active)
same,normalized growth,"S. cerevisiae deletion strains, locus YOR144C, strain elg1, hits give low values",0.0549 (active)
same,normalized growth,"S. cerevisiae deletion strains, locus YOR184W, strain ser1, hits give low values",0.0604 (active)
same,normalized growth,"S. cerevisiae deletion strains, locus YOR231W, strain MKK1, hits give low values",0.892
same,normalized growth,"S. cerevisiae deletion strains, locus YOR265W, strain rbl2, hits give low values",0.056 (active)
same,normalized growth,"S. cerevisiae deletion strains, locus YOR270C, strain vph1, hits give low values",0.0763 (active)
same,normalized growth,"S. cerevisiae deletion strains, locus YOR290C, strain snf2, hits give low values",0.0566 (active)
same,normalized growth,"S. cerevisiae deletion strains, locus YOR316C, strain cot1, hits give low values",0.057 (active)
same,normalized growth,"S. cerevisiae deletion strains, locus YPL051W, strain arl3, hits give low values",0.0586 (active)
same,normalized growth,"S. cerevisiae deletion strains, locus YPL055C, strain LGE1, hits give low values",0.0576 (active)
same,normalized growth,"S. cerevisiae deletion strains, locus YPL078C, strain atp4, hits give low values",0.0619 (active)
same,normalized growth,"S. cerevisiae deletion strains, locus YPL106C, strain sse1, hits give low values",0.0837 (active)
same,normalized growth,"S. cerevisiae deletion strains, locus YPL240C, strain hsp82, hits give low values",0.0552 (active)
same,normalized growth,"S. cerevisiae deletion strains, locus YPL256C, strain CLN2, hits give low values",0.981
same,normalized growth,"S. cerevisiae deletion strains, locus YPR119W, strain clb2, hits give low values",0.0589 (active)
same,normalized growth,"S. cerevisiae deletion strains, locus YPR141C, strain kar3, hits give low values",1.06
same,normalized growth,"S. cerevisiae deletion strains, locus YPR163C, strain tif3, hits give low values",0.0677 (active)
same,normalized growth,"S. cerevisiae deletion strains, locus YPR167C, strain met16, hits give low values",0.0591 (active)
same,normalized growth,"S. cerevisiae deletion strains, strain wtn01, hits give low values",0.0573 (active)
same,normalized growth,"S. cerevisiae strains, strain wild type, hits give low values",0.0449 (active)
